Where a structure was tested more than once in an assay, its records may differ in their call. The source made the active and inactive calls. How the source made its calls: active means hit-call score of the fitted dose curve at least 0.9, where 1 is the maximum; inactive means score below 0.9.
Legend:
[1] = read-out: Tissue Factor, F3 (gene 2152); test: BSK_LPS_TissueFactor: BioMAP Diversity Plus: LPS Assay for Tissue Factor Biomarker Activity (AID 2283084); settings: primary human HUVEC with PBMC; actives raise or lower the signal
Method in brief: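 Compound was added to an endothelial cell/PBMC co-culture, and after 24 h tissue factor (CD142) was read by ELISA. Gain or loss of signal was fitted against a DMSO baseline, and parallel SRB staining (560 nm) tracked overt cytotoxicity.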

[2] = read-out: Tumor necrosis factor (Homo sapiens) (UniProt P01375); test: BSK_LPS_TNFa: BioMAP Diversity Plus: LPS Assay for Tumour Necrosis Factor alpha (TNFa) Biomarker Activity (AID 2283085); settings: primary human HUVEC with PBMC; actives raise or lower the signal
Method in brief: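 Human umbilical vein endothelial cells co-cultured with PBMC were exposed to test chemical and TNFa measured by ELISA 24 h after dosing. Bidirectional curve fitting was done relative to DMSO as negative control and baseline.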

[3] = read-out: Vascular cell adhesion molecule 1 (VCAM1), VCAM1 (gene 7412); test: BSK_LPS_VCAM1: BioMAP Diversity Plus: LPS Assay for Vascular cell adhesion molecule 1 (VCAM1) Biomarker Activity (AID 2283086); settings: primary human HUVEC with PBMC; actives raise or lower the signal
Method in brief: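 Human umbilical vein endothelial cells co-cultured with peripheral blood mononuclear cells under LPS stimulation were exposed to test chemical for 24 h. VCAM-1 levels were then measured by ELISA, with bidirectional curve fitting relative to DMSO as negative control and baseline.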

[4] = read-out: CD38, CD38 (gene 952); test: BSK_SAg_CD38: BioMAP Diversity Plus: SAg Assay for CD38 Biomarker Activity (AID 2283087); settings: primary human HUVEC with PBMC; actives raise or lower the signal
Method in brief: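 Fluorescence ELISA of cell-surface CD38 served as the read-out, with either increase or decrease fitted against DMSO controls. Cells were a human umbilical vein endothelium plus PBMC co-culture under SEB/TSST-1 stimulation, measured 24 h after dosing.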

[5] = read-out: CD40, CD40 (gene 958); test: BSK_SAg_CD40: BioMAP Diversity Plus: SAg Assay for CD40 Biomarker Activity (AID 2283088); settings: primary human HUVEC with PBMC; actives raise or lower the signal
Method in brief: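 CD40 is measured by fluorescence ELISA in an endothelial/PBMC primary human co-culture at 24 h post-dose. Fitting is bidirectional, DMSO baseline. Parallel SRB staining (560 nm) flags cytotoxicity.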

[6] = read-out: CD69, CD69 (gene 969); test: BSK_SAg_CD69: BioMAP Diversity Plus: SAg Assay for CD69 Biomarker Activity (AID 2283089); settings: primary human HUVEC with PBMC; actives raise or lower the signal;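 on AC50: cell surface CD69 protein quantified by ELISA with fluorescence detection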
Method in brief: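 HUVEC co-cultured with PBMC were dosed with chemical, and CD69 was measured by ELISA with fluorescence read-out 24 h later. Bidirectional curve fitting used DMSO as negative control and activity baseline.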

[7] = read-out: Monocyte Chemoattractant Protein-1 (MCP1), CCL2 (gene 6347); test: BSK_SAg_MCP1: BioMAP Diversity Plus: SAg Assay for Monocyte Chemoattractant Protein-1 (MCP1) Biomarker Activity (AID 2283090); settings: primary human HUVEC with PBMC; actives raise or lower the signal
Method in brief: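 MCP-1 levels in the endothelial–PBMC SAg co-culture were quantified by ELISA at 24 h post-dosing; both increases and decreases versus DMSO scored. Cytotoxicity monitored by SRB total protein in parallel cultures.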

[8] = read-out: E-selectin (Homo sapiens) (UniProt P16581); test: BSK_SAg_Eselectin: BioMAP Diversity Plus: SAg Assay for Eselectin Biomarker Activity (AID 2283091); settings: primary human HUVEC with PBMC; actives raise or lower the signal
Method in brief: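 Cell-surface E-selectin is read by ELISA at 24 h in the SAg co-culture of HUVEC and PBMC. Curves are fitted in both directions relative to DMSO. Parallel SRB total-protein staining tracks overt toxicity.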

[9] = read-out: Monokine induced gamma interferon (MIG), CXCL9 (gene 4283); test: BSK_SAg_MIG: BioMAP Diversity Plus: SAg Assay for Monokine induced gamma interferon (MIG) Biomarker Activity (AID 2283092); settings: primary human HUVEC with PBMC; actives raise or lower the signal
Method in brief: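 HUVEC plus human PBMC co-culture, chemicals dosed and MIG (CXCL9) quantified by ELISA at 24 h. Bidirectional curve fitting against DMSO as negative control and baseline, so both gain and loss of signal count as activity.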

[10] = BSK_SAg_PBMCCytotoxicity: PBMC Cytotoxicity Assessment in the BioMAP Diversity Plus: SAg Assay (AID 2283093); settings: primary human HUVEC with PBMC;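 further: PBMC viability measured as Alamar Blue reduction fluorescence at 546/580 nm; fitted both ways against DMSO so a hit may be loss or gain of signal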;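 on AC50: PBMC superantigen activated with SEB plus TSST-1 one hour after compound addition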
Method in brief: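 Human umbilical vein endothelial cells co-cultured with PBMC; PBMC (75,000/well) pre-treated with compound 1 h, then activated with SEB and TSST-1 (20 ng/mL final each) for 90 h. Alamar Blue added 6 h, fluorescence 546/580 nm; bidirectional fit versus DMSO.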

Measured: AC50

Chain of Tumor necrosis factor (Homo sapiens) (P01375 whole entry, looked up): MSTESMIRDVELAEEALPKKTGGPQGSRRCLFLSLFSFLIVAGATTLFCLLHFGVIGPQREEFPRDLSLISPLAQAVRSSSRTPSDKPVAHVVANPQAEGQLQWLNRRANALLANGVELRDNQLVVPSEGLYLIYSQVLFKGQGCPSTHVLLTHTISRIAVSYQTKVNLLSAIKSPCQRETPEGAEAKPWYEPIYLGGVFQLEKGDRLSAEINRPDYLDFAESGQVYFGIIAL
Chain of E-selectin (Homo sapiens) (P16581 whole entry, looked up): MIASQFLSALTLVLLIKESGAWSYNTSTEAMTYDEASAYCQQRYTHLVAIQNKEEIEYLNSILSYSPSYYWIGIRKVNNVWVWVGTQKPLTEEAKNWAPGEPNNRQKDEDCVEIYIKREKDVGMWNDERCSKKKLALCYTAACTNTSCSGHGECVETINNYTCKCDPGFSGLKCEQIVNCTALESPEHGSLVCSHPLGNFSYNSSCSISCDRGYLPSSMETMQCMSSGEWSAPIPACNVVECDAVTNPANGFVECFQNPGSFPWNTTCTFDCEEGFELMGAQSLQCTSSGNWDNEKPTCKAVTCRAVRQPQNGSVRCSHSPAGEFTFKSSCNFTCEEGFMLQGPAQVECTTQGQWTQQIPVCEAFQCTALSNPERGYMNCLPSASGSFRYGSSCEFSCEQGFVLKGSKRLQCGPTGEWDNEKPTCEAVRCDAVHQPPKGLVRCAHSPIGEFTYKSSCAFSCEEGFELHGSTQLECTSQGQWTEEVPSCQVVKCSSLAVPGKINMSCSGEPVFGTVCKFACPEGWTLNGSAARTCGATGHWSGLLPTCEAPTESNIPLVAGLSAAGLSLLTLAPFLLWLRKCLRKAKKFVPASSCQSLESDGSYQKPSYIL

O=[N+]([O-])c1cccc2ccccc12
inactive: all assays above

OC(Cc1ccccc1Cl)(Cn1cncn1)C1(Cl)CC1 (stereo unspecified)
not listed: [7]
inactive: all other assays above

Clc1cccc(Cl)c1Cl
inactive: all assays above

N#Cc1cccnc1
inactive: all assays above

Oc1cccc(-c2ccccc2)c1
inactive: [2] | [4] | [6] | [9]
active: [1] 33.3 µM | [3] 20 µM | [5] 30.8 µM | [7] 20 µM | [8] 33.6 µM | [10] 32.1 µM

CCOP(=S)(OCC)SCS(=O)(=O)C(C)(C)C
inactive: all assays above

N#CCCC(Br)(C#N)CBr (stereo unspecified)
active: [1] 21.4 µM | [2] 13 µM | [3] 9.05 µM | [4] 10.2 µM | [5] 11.2 µM | [6] 17 µM | [8] 20 µM | [9] 30 µM | [10] 2.52 µM

c1ccc(-c2cccc(-c3ccccc3)c2)cc1
inactive: [2] | [9]
active: [1] 32.7 µM | [3] 27.3 µM | [4] 30.5 µM | [5] 29.4 µM | [6] 30.9 µM | [7] 32.5 µM | [8] 33.1 µM | [10] 20 µM

COc1ccccc1N
inactive: all assays above

Oc1c(Br)cc(Br)cc1Br
active: [4] 30.3 µM | [5] 20 µM | [6] 35 µM | [8] 20 µM
inactive: all other assays above

c1ccc2sc(SNC3CCCCC3)nc2c1
active: [1] 0.676 µM | [2] 30.5 µM | [10] 27 µM
inactive: all other assays above

NC(=O)CCl
inactive: all assays above

Oc1cc(Cl)c(Cl)cc1Cl
inactive: [1] | [2] | [9] | [10]
active: [3] 32 µM | [4] 26.8 µM | [5] 24.8 µM | [6] 20 µM | [7] 32.2 µM | [8] 26.5 µM

O=C(Cc1ccccc1)OCCc1ccccc1
inactive: all assays above

Cc1ccc(OP(=O)(Oc2ccc(C)cc2C)Oc2ccc(C)cc2C)c(C)c1
active: [2] 34.1 µM | [5] 20 µM | [6] 20 µM | [7] 5.89 µM | [10] 20 µM
inactive: [1] | [3] | [4] | [8] | [9]

CC(C)(COCC1CO1)COCC1CO1 (stereo unspecified)
active: [6] 20 µM | [8] 20 µM
not listed: [7]
inactive: all other assays above

CCCCN(CCCC)C(=S)[S-].CCCCN(CCCC)C(=S)[S-].[Ni+2]
inactive: all assays above

CCCCOC(=O)COC(=O)c1ccccc1C(=O)OCCCC
inactive: all assays above

CCOC(=O)CC(=O)CCl
active: [1] 33.1 µM | [2] 34.9 µM | [3] 7.27 µM | [4] 24.6 µM | [5] 20 µM | [6] 27 µM | [7] 20 µM | [8] 20 µM | [10] 9.62 µM
inactive: [9]

O=C(O)C1(c2ccc3c(c2)OC[C@H](Cc2ccc(-c4ccccc4)cc2)[C@H]3O)CCCC1
active: [3] 20 µM | [4] 23.3 µM | [5] 20 µM | [7] 20 µM | [8] 14.1 µM
inactive: all other assays above

CN(C)C(=S)S
active: [10] 0.148 µM
inactive: all other assays above

CCOC(=O)CCN(SN(C)C(=O)Oc1cccc2c1OC(C)(C)C2)C(C)C
active: [3] 20 µM | [4] 30 µM | [5] 29.6 µM | [6] 29.3 µM | [7] 32 µM | [8] 27.7 µM | [9] 35.4 µM | [10] 26 µM
inactive: [1] | [2]

CC1(C)[C@H](C(=O)O[C@H](C#N)c2cccc(Oc3ccccc3)c2)[C@@H]1/C=C(\Cl)C(F)(F)F
inactive: [1] | [2] | [3] | [4] | [6] | [8] | [9] | [10]
active: [2] 2.79 µM | [4] 5.06 µM | [5] 4.51 µM | [6] 3.39 µM

OCCN(CCO)CCO
inactive: all assays above

CCOP(=O)(OCC)OC(=CCl)c1ccc(Cl)cc1Cl
active: [1] 11.9 µM | [5] 20 µM | [6] 20 µM | [8] 28.6 µM
not listed: [7]
inactive: all other assays above

O=[N+]([O-])c1ccc(Nc2ccccc2)cc1
active: [2] 32.5 µM
inactive: all other assays above

OCCCCO
inactive: all assays above

O=C(O)COc1cc(Cl)c(Cl)cc1Cl
not listed: [7]
inactive: all other assays above

Oc1c(Cl)cc(Cl)cc1Cl
active: [5] 13.3 µM
not listed: [10]
inactive: all other assays above

Cc1ccccc1OP(=O)(Oc1ccccc1C)Oc1ccccc1C
inactive: [2]
active: [1] 27.5 µM | [3] 11.4 µM | [4] 28.9 µM | [5] 12.5 µM | [6] 13.8 µM | [7] 14.8 µM | [8] 30.6 µM | [9] 33.6 µM | [10] 26.6 µM

Cc1cc(Cl)ccc1OC(C)C(=O)O (stereo unspecified)
inactive: all assays above

Nc1ccc(N)cc1
active: [1] 5.53 µM
inactive: all other assays above
